Hit rate of the full screen: of about 5,500 compounds, about 2,000 (36%) were called active. Roughly 18% stayed inconclusive and do not appear here. Rule as the data show it: active = normalized growth mostly below about 0.91 (no sharp cut-off); inconclusive = no clear call, values can overlap the other calls; inactive = mostly above about 0.92. Some of the results follow.
Assay: chemical genetic growth profiling, strain panel (AID 1159580);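 also: tested at 20 µM; growth read once vehicle control cultures reached saturation at 30 °C; 1 = growth at the plate median or of vehicle wells; lower values mean less growth of the strain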
Conditions: S. cerevisiae deletion strains, growth OD

Measured: normalized growth

O=C1c2ccccc2-c2cccc3cccc1c23
active: locus YAL026C, strain drs2, active compounds read low 0.896 | locus YBL061C, strain skt5, active compounds read low 0.88 | locus YBR009C, strain hhf1, active compounds read low 0.849 | locus YBR023C, strain chs3, active compounds read low 0.855 | locus YBR231C, strain swc5, active compounds read low 0.78 | locus YBR279W, strain paf1, active compounds read low 0.884 | locus YCL011C, strain gbp2, active compounds read low 0.874 | locus YCL016C, strain dcc1, active compounds read low 0.823 | locus YCL061C, strain MRC1, active compounds read low 0.867 | locus YCL069W, strain vba3, active compounds read low 0.924 | locus YDR137W, strain rgp1, active compounds read low 0.756 | locus YDR195W, strain ref2 1.44 [resistant] | locus YDR392W, strain spt3, active compounds read low 0.483 | locus YER155C, strain BEM2 (second series), active compounds read low 0.716 | locus YFR010W, strain ubp6, active compounds read low 0.833 | locus YGL173C, strain kem1, active compounds read low 0.853 | locus YGL240W, strain doc1, active compounds read low 0.868 | locus YGL253W, strain hxk2, active compounds read low 0.822 | locus YHR013C, strain ard1, active compounds read low 0.737 | locus YHR142W, strain chs7, active compounds read low 0.62 | locus YJL092W, strain hpr5, active compounds read low 0.899 | locus YJL095W, strain BCK1 (second series), active compounds read low 0.854 | locus YJL164C, strain tpk1, active compounds read low 0.868 | locus YJL166W, strain qcr8, active compounds read low 0.841 | locus YKL160W, strain elf1, active compounds read low 0.829 | locus YLL001W, strain dnm1, active compounds read low 0.89 | locus YLR027C, strain aat2, active compounds read low 0.875 | locus YLR221C, strain rsa3, active compounds read low 0.875 | locus YLR258W, strain gsy2, active compounds read low 0.9 | locus YLR262C, strain YPT6 (second series), active compounds read low 0.747 | locus YLR320W, strain mms22, active compounds read low 0.714 | locus YMR058W, strain fet3, active compounds read low 0.746 | locus YNL071W, strain lat1, active compounds read low 0.685 | locus YNL248C, strain rpa49, active compounds read low 0.677 | locus YOR070C, strain gyp1, active compounds read low 0.904 | locus YOR083W, strain WHI5, active compounds read low 0.786 | locus YOR106W, strain vam3, active compounds read low 0.693 | locus YOR270C, strain vph1, active compounds read low 0.341 | locus YOR290C, strain snf2, active compounds read low 0.856 | locus YPL051W, strain arl3, active compounds read low 0.739 | locus YPL078C, strain atp4, active compounds read low 0.787 | locus YPL106C, strain sse1, active compounds read low 0.74
inactive: locus YAL021C, strain ccr4, active compounds read low 0.946 | locus YAL030W, strain snc1, active compounds read low 0.954 | locus YBR171W, strain sec66, active compounds read low 0.964 | locus YCR088W, strain abp1, active compounds read low 1.01 | locus YDL005C, strain med2, active compounds read low 0.961 | locus YDL040C, strain nat1, active compounds read low 0.974 | locus YDR001C, strain nth1, active compounds read low 0.988 | locus YDR069C, strain doa4, active compounds read low 0.905 | locus YDR159W, strain sac3, active compounds read low 0.881 | locus YDR297W, strain sur2, active compounds read low 0.965 | locus YDR334W, strain swr1, active compounds read low 0.923 | locus YDR335W, strain msn5, active compounds read low 0.952 | locus YEL003W, strain gim4, active compounds read low 0.967 | locus YEL037C, strain rad23, active compounds read low 0.945 | locus YEL061C, strain CIN8 (second series), active compounds read low 0.953 | locus YER015W, strain faa2, active compounds read low 0.939 | locus YER016W, strain bim1, active compounds read low 0.977 | locus YER111C, strain swi4, active compounds read low 0.968 | locus YGL167C, strain pmr1, active compounds read low 0.97 | locus YGL227W, strain vid30, active compounds read low 0.99 | locus YHR027C, strain rpn1, active compounds read low 0.956 | locus YJL115W, strain asf1, active compounds read low 0.91 | locus YJL129C, strain trk1, active compounds read low 1.02 | locus YJL154C, strain vps35, active compounds read low 0.988 | locus YKR026C, strain gcn3, active compounds read low 0.965 | locus YKR091W, strain srl3, active compounds read low 0.977 | locus YLL026W, active compounds read low 0.932 | locus YLL041C, strain sdh2, active compounds read low 0.994 | locus YLR342W, strain FKS1, active compounds read low 0.966 | locus YLR357W, strain rsc2, active compounds read low 0.985 | locus YLR370C, strain arc18, active compounds read low 0.931 | locus YLR384C, strain iki3, active compounds read low 0.978 | locus YML120C, strain ndi1, active compounds read low 0.949 | locus YMR125W, strain sto1, active compounds read low 0.9 | locus YMR129W, active compounds read low 0.973 | locus YMR205C, strain PFK2, active compounds read low 0.935 | locus YMR231W, strain pep5, active compounds read low 0.954 | locus YNL209W, strain ssb2, active compounds read low 0.928 | locus YNL322C, strain KRE1 (second series), active compounds read low 0.966 | locus YNR049C, strain mso1, active compounds read low 0.986 | locus YOR001W, strain rrp6, active compounds read low 0.911 | locus YOR080W, strain dia2, active compounds read low 0.981 | locus YOR265W, strain rbl2, active compounds read low 0.967 | locus YPL240C, strain hsp82, active compounds read low 0.979

From PubChem BioAssay AID1159580 (chemical genetic matrix, 2015)
